According to PubChem BioAssay (NCI):
“And” between values parts separate entries of the source, which are not always exact repeats. Equal entries are not always repeated. Compounds without any hit were thinned out: in the full panel of roughly 83,000, 20% have a hit.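 The endpoint reported here, percent growth, reads 100 for growth as untreated, 0 for no net growth and -100 for all cells dead.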 The source made the active and inactive calls. How the source made its calls: active means growth percent below 10; inactive means the rest.

What follows are molecules tested on MDA-MB-468 breast (assay: NCI-60 one-dose screen, 48 h (100 = growth as untreated, 0 = no growth, -100 = all killed)). Settings: 10 µM unless noted.

SMILES | growth
CC(C)CC1C(=O)N2CCC[C@H]2C2(O)O[C@](NC(=O)C3C=C4c5cccc6[nH]c(Br)c(c56)C[C@H]4N(C)C3)(C(C)C)C(=O)N12 (stereo partly drawn) | 20.3% (inactive)
COc1ccc(/C(=C/c2cc(OC)c(OC)cc2[N+](=O)[O-])C(=O)O)cc1 | 111% (inactive)
CCO/C=N/C1=C(C#N)C(c2ccc(OC)cc2)c2c(c3ccccc3n(C)c2=O)O1 (stereo not drawn) | 105% (inactive)
Cc1ccc2c(c1)-c1cc(C)nn1-c1ccc(C#N)cc1O2 | 40.9% (inactive)
COC(=O)/C=C1\S/C(=N\NS(=O)(=O)c2ccc(C)cc2)N(c2ccccc2)C1=O | 102% (inactive)
C=CC(=O)Nc1cccc(Nc2nc(SC)nc(-c3cccc([N+](=O)[O-])c3)c2C#N)c1 | 55.9% (inactive)
CN(C)c1ccc(/C=C(\C#N)c2ccccc2)cc1 | 4.19% (active) and -2.35% (active) and 4.76% (active)
NS(=O)(=O)c1ccc(N/C=C/C(=O)c2cc3ccccc3oc2=O)cc1 | 90.4% (inactive)
CCN1CCN(CCNc2nccc(-c3c(-c4ccc(F)c(O)c4)nc4occn34)n2)S1(=O)=O | 23.5% (inactive)
N#Cc1cccc(OCc2nc(N)nc(N)c2-c2ccc(Cl)c(Cl)c2)c1 | 19.3% (inactive)
C=C1C(=O)O[C@H]2[C@H]1CC/C(CNC(=O)c1cccc3ccccc13)=C\CC[C@@]1(C)O[C@@H]21 | 33.8% (inactive)
OC(c1cc2ccc(C(F)(F)F)cc2c2cc(C(F)(F)F)ccc12)C1CCCCN1 (stereo not drawn) | -74% (active)
O=C(c1ccc(Cl)cc1)c1ccc(Cl)cc1 | 97.2% (inactive)
